The values that follow come from PubChem BioAssay AID588519 (ICCB-Longwood Screening Facility, Harvard Medical School, 2011).

This assay addresses Genome polyprotein (Poliovirus type 1 (strain Mahoney)) (UniProt P03300). Briefly: inhibitors of poliovirus polymerase RNA elongation – biochemical, fluorescence polarization, total intensity, primary screen (AID 588519). As to z-score: compound at 16.7 µg/mL. The settings on record: stronger effect = lower value; for % elongation: compound at 16.7 µg/mL; for z-score: measured here: FP z-score. A general note: Fluorescence polarisation rises when a labelled molecule tumbles more slowly, as on binding a larger partner.

Setting [1] is: measured here: total intensity read-out.

The campaign covered roughly 150,000 compounds. About 1,000 (0.67%) were called active. This is one part of a sample in which actives are shown more often than they occur. Rule as the data show it: active = % elongation below about 90%; inactive = the rest, inconclusive results apart.

Chain of Genome polyprotein (Poliovirus type 1 (strain Mahoney)) (P03300 1749-2209 limits assumed): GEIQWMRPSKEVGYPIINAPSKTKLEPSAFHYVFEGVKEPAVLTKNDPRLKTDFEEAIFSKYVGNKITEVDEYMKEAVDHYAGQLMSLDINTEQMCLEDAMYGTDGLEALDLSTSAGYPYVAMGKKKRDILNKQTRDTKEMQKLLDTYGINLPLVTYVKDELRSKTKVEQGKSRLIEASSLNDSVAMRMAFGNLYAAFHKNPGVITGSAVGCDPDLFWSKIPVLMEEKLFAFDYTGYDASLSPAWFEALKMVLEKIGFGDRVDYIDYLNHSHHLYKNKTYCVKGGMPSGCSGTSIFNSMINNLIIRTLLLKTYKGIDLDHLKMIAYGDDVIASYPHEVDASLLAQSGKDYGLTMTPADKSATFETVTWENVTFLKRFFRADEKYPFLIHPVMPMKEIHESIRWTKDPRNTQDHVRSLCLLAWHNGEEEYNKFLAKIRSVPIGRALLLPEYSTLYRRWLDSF

`CCOc1ccc(S(=O)(=O)NCCSc2ccccc2)cc1`: the % elongation is 100% (inactive) and the z-score turned out to be -0.1. Also, under setting [1], the % elongation amounted to 103%.

`COc1ccccc1C(=O)COC(=O)COc1ccc(C#N)cc1`: the % elongation is 108% (inactive) and the z-score was determined as 0.7. Moreover, under setting [1], the % elongation is 108%.

For the compound `OC(c1nc2ccccc2[nH]1)C(O)C(O)C(O)c1nc2ccccc2[nH]1` (stereo unspecified), the % elongation was 99% (inactive) and the z-score was determined as -0.6. Under setting [1], the % elongation is 104%.

Take `CCOC(=O)C(N)Cc1c[nH]c2ccccc12` (stereo unspecified): the % elongation was 100% (inactive) and the z-score was determined as -0.3. Further, under setting [1], the % elongation is 101%.

As to `Cc1cc(NC(=O)c2ccccc2C)no1`, the % elongation is 103% (inactive) and the z-score is 0.4. Further, under setting [1], the % elongation stood at 103%.

As to `CCNC(=O)C1CCCN(S(=O)(=O)N(CC)c2ccc(OCC)cc2)C1` (stereo unspecified), the % elongation was 103% (inactive) and the z-score is 0.5. The % elongation under setting [1] turned out to be 105%.

On to `CCOC(=O)c1c(NC(=O)Cc2coc3ccc(CC)cc23)sc2c1CCC2`, for which the % elongation is -3% (active) and the z-score is -8.5. Moreover, under setting [1], the % elongation worked out at 25%.

Take `COc1ccc(-c2noc(CC(=O)N(C)c3ccccc3)n2)cc1`: the % elongation was 106% (inactive) and the z-score stood at 0.7. Besides, under setting [1], the % elongation is 100%.

With `Nc1ccc(N=C2C(=O)Nc3ccccc32)cc1`, the % elongation was 99% (inactive) and the z-score came to -0.4. The % elongation under setting [1] came to 100%.

On to `CN=C(Cl)c1cccs1`, for which the % elongation was 99% (inactive) and the z-score was determined as -0.6. Besides, under setting [1], the % elongation is 101%.

With `Cc1ccc(C)c(NC(=O)C(c2ccccc2)N2CCCCC2C(N)=O)c1` (stereo unspecified), the % elongation is 97% (inactive) and the z-score was -0.5. Also, under setting [1], the % elongation turned out to be 103%.

On to `Cc1ccc(-n2cc[nH]c(=O)c2=O)cc1`, for which the % elongation is 103% (inactive) and the z-score is 0.3. Also, the % elongation under setting [1] was found to be 102%.

As to `CCC(c1nnc(SCc2nc3sc4c(c3c(=O)[nH]2)CCC4)n1Cc1ccccc1)N(C)C` (stereo unspecified), the % elongation was 114% (inactive) and the z-score was 2. Besides, the % elongation under setting [1] came to 106%.

As for `CS(=O)(=O)c1nc2ccccc2[nH]1`, the % elongation is 104% (inactive) and the z-score came out at 0.4. Also, the % elongation under setting [1] stood at 107%.

With `N#CC(=C1C(=O)c2ccccc2C1=O)c1nc2ccccc2[nH]1`, the % elongation is 80% (active) and the z-score was -2.3. In addition, the % elongation under setting [1] amounted to 88%.

On to `COc1nc(NCCO)nc(Nc2ccc(I)cc2C)n1`, for which the % elongation was 99% (inactive) and the z-score was -1.2. For the same compound, the % elongation under setting [1] is 94%.

Regarding `CCCCN(C)C(=O)C1CCN(c2nn3cc(-c4ccc(OC)cc4)nc3s2)CC1`, the % elongation was 104% (inactive) and the z-score turned out to be 0.4. Besides, the % elongation under setting [1] was 105%.

In the case of `COc1cccc(CN2CCc3nc(SCC(=O)Nc4ccccc4)[nH]c(=O)c3C2)c1`, the % elongation is 107% (inactive) and the z-score came to -0.1. For the same compound, the % elongation under setting [1] is 111%.

As for `CCOC(=O)c1cnc2c(C)cc(Cl)cc2c1NCCc1ccc(OC)c(OC)c1`, the % elongation was 104% (inactive) and the z-score is -0.4. Further, the % elongation under setting [1] is 104%.

Consider `O=C(Nc1ccc(Cl)cc1Cl)C1CC(=O)N(C2CCCCC2)C1` (stereo unspecified), for which the % elongation was 105% (inactive) and the z-score worked out at 0.2. For the same compound, under setting [1], the % elongation worked out at 102%.

Turning to `Cc1nnc2ccc(-c3ccc(NS(=O)(=O)c4ccc5c(c4)OCCO5)cc3)nn12`, the % elongation was 99% (inactive) and the z-score is -1.2. Also, under setting [1], the % elongation was found to be 102%.

For the compound `Cc1cc(C)c(C(N)=O)c(SCC(=O)Nc2c(C)n(C)n(-c3ccccc3)c2=O)n1`, the % elongation was 103% (inactive) and the z-score was 0.1. In addition, the % elongation under setting [1] was found to be 97%.

Regarding `CC(C)Sc1n[nH]c(=S)n1N`, the % elongation was 83% (active) and the z-score was -1.9. Also, the % elongation under setting [1] amounted to 88%.

As for `Oc1c(C(c2cccnc2)N2CCOCC2)ccc2cccnc12` (stereo unspecified), the % elongation was 85% (inactive) and the z-score was -2.9. Besides, under setting [1], the % elongation came out at 110%.

Take `CCOc1ccc(NC(=O)c2c(NC(=O)Cc3ccccc3)sc3c2CCC(C)C3)cc1` (stereo unspecified): the % elongation was 83% (active) and the z-score is -3.6. In addition, the % elongation under setting [1] turned out to be 84%.

With `O=C(COC(=O)C1CCC(=O)N1)Nc1nc(-c2ccccc2)cs1` (stereo unspecified), the % elongation was 101% (inactive) and the z-score is -0.2. For the same compound, under setting [1], the % elongation was found to be 104%.

As to `CC[N+](CC)=c1scc(-c2ccc(Cl)cc2)s1`, the % elongation is 102% (inactive) and the z-score turned out to be -0.2. Also, under setting [1], the % elongation was 110%.

As to `O=C(CC12CC3CC(CC(C3)C1)C2)Nc1noc2ccccc12`, the % elongation was 101% (inactive) and the z-score turned out to be -0.1. Further, under setting [1], the % elongation amounted to 102%.

For the compound `Cc1ccc(-c2nc(S(=O)(=O)c3ccc(C)cc3)c(N3CCCCCC3)o2)cc1`, the % elongation is 100% (inactive) and the z-score was found to be -1.6. Further, under setting [1], the % elongation was 104%.

As for `O=C(O)CCCN1C(=O)c2ccccc2Sc2ncccc21`, the % elongation was 101% (inactive) and the z-score is -0.2. The % elongation under setting [1] came to 105%.

For `CCn1c2ccccc2c2cc(CN3CCN(Cc4cccc(Cl)c4)CC3)ccc21`, the % elongation was 103% (inactive) and the z-score amounted to 0.1. Besides, the % elongation under setting [1] was 108%.

As for `CCOC(=O)c1c(NC(=O)c2cc(-c3ccc(Cl)cc3)on2)sc2c1CCCC2`, the % elongation is 84% (active) and the z-score is -3. Besides, under setting [1], the % elongation was determined as 85%.

For the compound `N#CSc1ccc(N2CCCCC2)cc1`, the % elongation was 99% (inactive) and the z-score came out at -0.2. The % elongation under setting [1] amounted to 100%.

Consider `COc1ccc(S(=O)(=O)N2CCC(C(=O)N3CCCC3)CC2)cc1OC`, for which the % elongation is 99% (inactive) and the z-score came out at -0.6. The % elongation under setting [1] came out at 100%.

Regarding `CCOC(=O)c1sc(NC(=O)/C=C/c2ccc(Cl)cc2)cc1C`, the % elongation is 102% (inactive) and the z-score amounted to 0.3. In addition, the % elongation under setting [1] amounted to 106%.

On to `CCCCN(C)C(=O)C1CCCN(c2nnc(C)c3c(C)n(-c4ccccc4)nc23)C1` (stereo unspecified), for which the % elongation was 101% (inactive) and the z-score was -0.1. The % elongation under setting [1] is 103%.

Consider `O=C(/C=C/c1c(Cl)nc2sccn12)NCc1ccc2c(c1)OCO2`, for which the % elongation is 97% (inactive) and the z-score was -0.6. Further, the % elongation under setting [1] worked out at 102%.

For the compound `Cc1cc(C)c2nc(-c3ccco3)cc(C(=O)O)c2c1`, the % elongation is 96% (inactive) and the z-score was determined as -1.9. Moreover, the % elongation under setting [1] worked out at 93%.

As to `S=C(c1ccc(-c2ccccc2)o1)N1CCCCC1`, the % elongation was 99% (inactive) and the z-score worked out at -0.3. In addition, the % elongation under setting [1] came to 101%.

Turning to `CCc1c(C)sc(NC(=O)c2cccs2)c1C(N)=O`, the % elongation is 74% (active) and the z-score is -2.8. Besides, the % elongation under setting [1] turned out to be 79%.

`CN(Cc1ccccc1)C(=O)Cn1cnc(S(=O)(=O)N2CCCC2)c1`: the % elongation was 103% (inactive) and the z-score is 1. Under setting [1], the % elongation came to 101%.

In the case of `O=C1CCC(=O)N1C(c1ccccc1)c1ccccc1`, the % elongation is 104% (inactive) and the z-score is 0.6. The % elongation under setting [1] was determined as 103%.

Regarding `O=C(Cc1ccccc1)Nc1sc2c(c1C(=O)Nc1ccc(Br)cc1)CCC2`, the % elongation is 102% (inactive) and the z-score came out at -0.1. Also, the % elongation under setting [1] was 106%.

As for `COc1ccc(Cc2nnc(SCC(=O)Nc3ccc(S(=O)(=O)N4CCCCCC4)cc3)o2)cc1`, the % elongation was 104% (inactive) and the z-score was 0.4. Further, the % elongation under setting [1] is 102%.

`Fc1ccc(NC(=S)N2CCN=C2Nc2ccc(F)cc2)cc1`: the % elongation is 87% (active) and the z-score is -5.7. For the same compound, the % elongation under setting [1] came out at 82%.

Turning to `CCOC(=O)C(C(=O)c1ccccc1)C1(O)C(=O)c2ccccc2C1=O` (stereo unspecified), the % elongation was 46% (active) and the z-score was -6.9. Under setting [1], the % elongation was determined as 56%.

For the compound `C=C(C)CNC(=S)N=Nc1c(O)n(C)c2ccccc12`, the % elongation was 98% (inactive) and the z-score is -0.4. For the same compound, under setting [1], the % elongation turned out to be 101%.

As for `O=C1c2ccccc2C(=O)N1CCN1c2cccc3cccc(c23)S1(=O)=O`, the % elongation is 100% (inactive) and the z-score was 0.1. In addition, the % elongation under setting [1] was determined as 101%.

For `Cc1ccc(S(=O)(=O)c2no[n+]([O-])c2S(=O)(=O)c2ccc(C)cc2)cc1`, the % elongation was 79% (active) and the z-score is -2.2. Besides, the % elongation under setting [1] worked out at 69%.

Take `Cc1c(C=Nc2ccc(S(=O)(=O)N(C)C)cc2)c(O)n(C)c(=O)c1C#N`: the % elongation was 104% (inactive) and the z-score is 0.1. Under setting [1], the % elongation is 114%.

`COc1ccc(-c2cc(C(=O)Nc3sc4c(c3C(N)=O)CCCC4)no2)cc1`: the % elongation is 100% (inactive) and the z-score was -0.5. The % elongation under setting [1] was found to be 102%.

`O=C(CSc1ccccc1)c1ccccc1`: the % elongation is 79% (active) and the z-score was -2.3. Moreover, under setting [1], the % elongation is 75%.
